The sample as a whole holds a higher share of hits than the screen did.
Pf Dd2 growth – inhibitors of Plasmodium falciparum Dd2 growth | Potency, µM (top dose mostly 28.9 µM), actives largely listed as inhibitors | P. falciparum Dd2 growth, SYBR Green, 72 h | actives 4.3% (n = 120,000); active means well fitted inhibition curve with a large enough effect; further: nearly all actives have a fitted effect of over 65% in size
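Infected erythrocytes (Dd2, 0.3% parasitemia, 2.5% hematocrit final) are added to compound in RPMI-1640/Albumax II medium, grown 72 h at 37C in low oxygen, then lysed with saponin/Triton-X containing SYBR Green and read by fluorescence.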
Of the large screens only hits and unclear results are named; the others gave an inactive call.

COc1cccc(-c2[nH]ncc2CN)c1	none
O=C(Cn1c(-c2cccs2)cc2ccccc21)NCCCN1CCN(c2cccc(Cl)c2)CC1	Pf Dd2 growth 11µM
COc1ccc(CN2C(=O)O[C@@H]3CN(Cc4cnc(C)[nH]4)C[C@@H]32)cc1OC	none
Cc1cc(Br)cc2c1N(Cc1ccccc1OC(C)C)C(=O)C2=O	Pf Dd2 growth 11µM
CN(Cc1cc(-c2cccs2)n[nH]1)C(=O)c1cn(CCN)nn1	none
COc1ccc(C(=O)N2CCC3(CC2)N=C(c2cccc(Br)c2)NO3)cc1F	none
O=C1NC(C(=O)Nc2cccc(Cl)c2)Cn2cccc21 (stereo unspecified)	none
C[C@H]1CCCN1C(=O)c1nnc(COc2cccc(C(F)(F)F)c2)n1-c1ccccc1	none
Cn1c(=O)c2cc(C(=O)NCCCN3CCN(c4ccc(F)cc4)CC3)sc2c2ccccc21	none
Cc1ccccc1CN1CCC(CNc2ncnc3onc(-c4ccc(Cl)cc4)c23)CC1	Pf Dd2 growth 8.9µM
CNS(=O)(=O)CCNc1nc(-c2ccccn2)nc2c1c(C)nn2C	none
Cc1ccccc1-n1c(/C=C/c2c(C)n(C)c3ccccc23)nc2ccccc2c1=O	Pf Dd2 growth 2.8µM
CCCCNC(=O)N1CCc2c(c3cc(F)ccc3n2C)C1	none
Cc1cccc([S+](=O)([O-])N(C)Cc2cccn2C)c1	none
CCNC(=O)[C@@H]1C[C@H](N)CN1C(=O)c1c(C)nc2sccn12	none
Cc1ncsc1CN1CCCCCCNC(=O)CC1c1ccccc1 (stereo unspecified)	none
O=C(NCc1cccnc1)[C@@H]1C[C@@H](O)CN1C1CCN(C(=O)c2cc3ccccc3[nH]2)CC1	none
O=C1CC(c2ccccc2)N(C(=O)CNC(=O)c2ccncc2)CCCCCCN1 (stereo unspecified)	none
COCC1CCN(Cc2cc3cc4c(cc3nc2-c2ccc(Cl)cc2)OCO4)C1 (stereo unspecified)	none
Cc1ccc(-c2onc(C)c2C)cc1S(=O)(=O)NC1CCCCC1	none
O=C(NCc1ccccc1F)c1ccc(CSc2nc3cccnc3n2Cc2ccccc2)cc1	none
COc1cccc(Nc2ccc3c(n2)C(C)(C(=O)NCCc2ccccn2)CN(C)C3)c1 (stereo unspecified)	Pf Dd2 growth 3.2µM
Cc1ncc(CO)c2c1Oc1nc(-c3ccc(F)cc3)nc(SCc3ccc(F)cc3Cl)c1C2	none
COc1ccc(-c2cnc3n[nH]c(-c4sccc4C)c3n2)cc1OC	none
CCOc1ccccc1NC(=O)N1CCC(N2C(=O)C3(CCCC3)C2c2ccccc2)CC1 (stereo unspecified)	Pf Dd2 growth 8.91µM
Cc1ccc(NC(=O)c2oc3ccc(S(=O)(=O)N(C)C4CCCCC4)cc3c2C)c(C)c1	none
Cc1cnc(C)c(N2CCN(C(=O)CCCc3c[nH]c4ccccc34)CC2)n1	none
O=C1Nc2ccccc2CC12CCN2Cc1ccsc1 (stereo unspecified)	none
O=C1NC[C@@H](CCC(=O)N2CCN(c3ccccc3)CC2)N2C[C@@H](NCc3ccccn3)C[C@@H]12	none
CC(O)c1cc2n(n1)CCN(C(=O)CN1CCCN(C)CC1)C2 (stereo unspecified)	none
CCOCCOc1ccccc1C(=O)N1CC[C@@](O)(COC)C(C)(C)C1	none
Cc1oc(-c2cccc(Oc3ccccc3)c2)nc1CN1CC[C@H](N(C)C)C1	none
O=C(Cc1ccc(OC(F)(F)F)cc1)N1CC(CNc2cccnc2)C2(C1)CN(c1ccccc1)C2 (stereo unspecified)	none
CC(C)Oc1cccc2c1c(NC(=O)C1CC(=O)N(C)C1)nn2Cc1ccccc1 (stereo unspecified)	none
Cc1ccc(C)c(N(C)C(=O)C2CCN(c3ncnc4c3nc3n4CCCCC3)CC2)c1	Pf Dd2 growth 8.91µM
COc1ccc(NC(=O)c2ccc3c(c2)C(O)CCCCCN3C)cn1 (stereo unspecified)	none
O=C(NC1CC1)[C@@H]1CN(Cc2ccc(Cl)cc2F)C[C@H]1CO	Pf Dd2 growth 7.9µM
O=C(C1CCCC1)N1CC2(CCN(Cc3ccccn3)CC2)Cc2ccccc21	Pf Dd2 growth 10µM
O=C(Nc1nc2c(s1)CCC2)C1CC(=O)N(c2n[nH]c3cc(Br)ccc23)C1 (stereo unspecified)	none
CC(=O)c1cc(C(=O)N2CCC(O)(c3ccc(C)cn3)CC2)c(=O)[nH]c1C	none
COc1ccc(NC(=O)Cn2c(SCc3cc(C)ccc3C)nc3ccncc32)c(OC)c1OC	none
COc1ccc(-n2nc3c(N4CCCC(C(=O)NCc5ccccc5C)C4)nnc(C)c3c2C)cc1 (stereo unspecified)	none
Cc1ccccc1S(=O)(=O)N1CCCC(CCC(=O)NCc2ccc(F)cc2)C1 (stereo unspecified)	none
COCCCNC(=O)CSC1=Nc2ccccc2C2=NC(CCC(=O)NCc3ccccc3OC)C(=O)N12 (stereo unspecified)	none
O=C(O)C[C@@H]1CCN(C(=O)C2CCC2)C[C@@H]1CCN1CCC(n2c(=O)[nH]c3ccccc32)CC1	none
Cc1ccc(NC(=O)Cn2c(=O)n(Cc3nc(-c4ccccc4)no3)c(=O)c3cc4c(cc32)OCO4)c(C)c1	none
COc1ccc(C(=O)N2CCC(C(NC(=O)c3cccc(OC)c3)C(=O)N3CCCC3)CC2)cc1 (stereo unspecified)	none
CC(C)CN(CC1CN(C(=O)NCc2ccccc2)CCO1)C(=O)c1ccc2c(c1)OCO2 (stereo unspecified)	none
CCOC(=O)N1CCN(C(=O)c2ccc3c(c2)N(Cc2ccccc2F)C(=O)c2ccccc2S3=O)CC1 (stereo unspecified)	none
Cc1cc(S(=O)(=O)N2C[C@@H](F)C[C@H]2C(=O)N2CCc3ccccc3C2)ccc1F	none
CCCN(CCC)C(=O)CSc1c2c(nc3ccc(Cl)cc13)CCCC2	none
COc1ccc(Nc2ncnc3onc(-c4ccc(Cl)cc4)c23)cc1Cl	none
CCn1ccnc1CN1CC[C@H](N2CCN(C)CC2)[C@H](CCC(=O)O)C1	none
CN(C)Cc1cn2c(=O)n(C)cc(-c3ccc(O)c(F)c3)c2n1	none
CCNC(=O)c1cccnc1OC1CCN(C(=O)c2cc(C)ccc2C)C1 (stereo unspecified)	none
CCc1noc(-c2cccn3c(CNC(=O)COc4ccc(F)cc4)nnc23)n1	Pf Dd2 growth 0.71µM
Cc1noc2c(NCCCn3ccnc3)cc(-c3ccc(Cl)cc3)nc12	Pf Dd2 growth 4.5µM
COc1ccccc1OCCNC(=O)C1(C)CCCCC(=O)N1 (stereo unspecified)	none
COc1ccc2nc(C[C@@H]3C[C@@H](C(C)C)[C@H](CNC(=O)CCC(=O)O)C=C3C)[nH]c2c1	none
O=C(CCc1conc1-c1ccc(F)cc1)NCc1cccc(Br)c1	none
COc1ccc(-c2ccc3c(n2)CN(Cc2ccccc2)C(=O)CO3)cc1F	none
COCCc1noc(C2CN(C(=O)C(C)C)C2)n1	none
CC1CCN(S(=O)(=O)c2cn(CC(=O)Nc3ccc(F)cc3)c(=O)c3ccccc23)CC1	none
O=C(COc1ccccc1)Nc1sc2c(c1C(=O)Nc1ccccc1)CCCCC2	none
CC(C)C(=O)N[C@@H]1C[C@H](COc2ccc(S(C)(=O)=O)cc2)[C@@H](O)[C@H]1O	none
CCOc1ccc(C2=NC(c3cccs3)=Nc3ccc(CC)cc3N2)cc1OCC	Pf Dd2 growth 8.91µM
CC(C)(C)c1cc(C[C@@H]2CC[C@H](O)[C@@H](CN(CC3CC3)CC3CC3)O2)no1	Pf Dd2 growth 4.5µM
O=C(c1ccc2c(c1)N(Cc1ccc(F)cc1)C(=O)c1ccccc1S2=O)N1CCOCC1 (stereo unspecified)	none
COc1ccc(OC2CN(Cc3ccccc3)C2)cc1	none

High-throughput results (PubChem)
